Data: PubChem BioAssay (NCI)
The panel holds about 83,000 compounds, 20% with a hit somewhere; the sample as a whole holds those more often.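 Single-concentration screen, 48 h exposure, 96-well plates. Endpoint: percent growth. Below 10 = active.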 Values without a mark were called inactive. Active and inactive are the calls of the source.

Legend:
Experiment in all cases: NCI-60 one-dose screen, 48 h (100 = growth as untreated, 0 = no growth, -100 = all killed)
Details in all cases: 10 µM
NCI-H23 lung = system: NCI-H23 lung
NCI-H226 lung = system: NCI-H226 lung
HOP-62 NSCLC = system: HOP-62 NSCLC
NCI-H460 lung = system: NCI-H460 lung
HOP-92 NSCLC = system: HOP-92 NSCLC
NCI-H522 lung = system: NCI-H522 lung
A549/ATCC NSCLC = system: A549/ATCC NSCLC
786-0 renal = system: 786-0 renal
COLO 205 colon = system: COLO 205 colon
DU-145 prostate = system: DU-145 prostate
MDA-MB-231 breast = system: MDA-MB-231 breast
RXF 393 renal = system: RXF 393 renal
SF-268 CNS = system: SF-268 CNS
SF-295 CNS = system: SF-295 CNS
SF-539 CNS = system: SF-539 CNS
UACC-257 melanoma = system: UACC-257 melanoma
M14 melanoma = system: M14 melanoma
K-562 leukemia = system: K-562 leukemia
MALME-3M melanoma = system: MALME-3M melanoma

SMILES | growth (NCI-H23 lung) | growth (NCI-H226 lung) | growth (HOP-62 NSCLC) | growth (NCI-H460 lung) | growth (HOP-92 NSCLC) | growth (NCI-H522 lung) | growth (A549/ATCC NSCLC) | growth (786-0 renal) | growth (COLO 205 colon) | growth (DU-145 prostate) | growth (MDA-MB-231 breast) | growth (RXF 393 renal) | growth (SF-268 CNS) | growth (SF-295 CNS) | growth (SF-539 CNS) | growth (UACC-257 melanoma) | growth (M14 melanoma) | growth (K-562 leukemia) | growth (MALME-3M melanoma)
CCOc1ccccc1/C=N/N1CCCCCC1 | 89.3% | 88.2% | 97.3% | 107% | 86.9% | 102% | 117% | 119% | 108% | 111% | 96.3% | 99.9% | 93.7% | 83.8% | 109% | 115% | 107% | – | –
CC(C)C1=C(O)C2=C(C(=O)C1=O)[C@@]1(C)CCCC(C)(C)[C@@H]1CC2 | 65.8% | 83.5% | 70.6% | 37.6% | 53.6% | 86.9% | 62.1% | 78.7% | 92.7% | 81.6% | 103% | 84.3% | 63.4% | 43.3% | 90% | 78.7% | 80.7% | – | –
OC(CCN1CCCC1)(c1ccccc1)C1CCCCC1 (stereo unspecified) | 103% | 94.3% | 120% | 110% | 115% | 102% | 104% | 100% | 117% | 108% | 104% | 103% | 95.9% | 100% | – | 109% | 99.6% | 117% | –
O=C(O)Cc1ccc(O)c(O)c1 | 103% | 98.2% | 99.3% | 100% | 109% | 106% | 102% | 105% | 103% | 113% | 99.2% | 94.2% | 97.6% | 102% | 89.9% | 110% | 96.5% | 102% | –
CCN(CC)CCCC(C)Nc1c2ccc(Cl)cc2nc2ccc(OC)cc12 (stereo unspecified) | 44.7% | 36.7% | 3.18% (active) | 2.49% (active) | 27.7% | 21.1% | 17.1% | 25.6% | -71.9% (active) | 16.1% | 19.8% | -16.1% (active) | 30.4% | 26.8% | – | -89.3% (active) | -73.1% (active) | 0.665% (active) | –
Nc1nc(N)c(N)c(Nc2ccc(CCO)cc2)n1 | 98.3% | 96.2% | 95.6% | 108% | 118% | 91.9% | 102% | 109% | 95.5% | 102% | 95.3% | 109% | 103% | 105% | 111% | 103% | 97.2% | – | –
CC(C1=C(CN(C(=O)Cc2cn(-c3ccccc3)nc2-c2ccc(Cl)cc2)C(C)C)Cc2ccccc21)c1ccccn1 (stereo unspecified) | 55.3% | 69.9% | 92.7% | 53.1% | 62.2% | 44.2% | 61% | 68.2% | 66.7% | 81% | 60.2% | 86.7% | 74.5% | 75.2% | 87.2% | 67.3% | 64.7% | 43.4% | –
COc1ccc(-c2nc(-c3nc4ccc(C)cc4[nH]3)cc3c2[nH]c2ccccc23)cc1 | 39% | 63.9% | 55.3% | 32.8% | 33% | 14.7% | 28% | 69.9% | 46.9% | 41.4% | 15.8% | 27.9% | 50.3% | 25.5% | 50.2% | 69.6% | 31.5% | 17% | –
CCOC(=O)c1cc(C(=O)c2cc(OC)c(OC)c(OC)c2)n2c1ccc1c3cccnc3ccc12 | 77.4% | 82.3% | 61.9% | 82.2% | 55.5% | 22.8% | 64% | 78.5% | – | 89.3% | 69.5% | 66.8% | 69.9% | 63.4% | 55.5% | 73.4% | 31.6% | 12.9% | 79.3%
CCOC(=O)/C(=C(\C)N)C1CC(=O)NC1=O (stereo unspecified) | 96.3% | 97.3% | 107% | 101% | 112% | 102% | 101% | 101% | 109% | – | 112% | 102% | 108% | 101% | 105% | 101% | 97.2% | 83.6% | 111%
C=CCNCCN1C(=O)c2ccc3c4c(ccc(c24)C1=O)C(=O)N(CCNCC=C)C3=O | -36.4% (active) | -51.6% (active) | -28.7% (active) | -39.3% (active) | -34.5% (active) | -79.7% (active) | -71.4% (active) | -2.95% (active) | -90.5% (active) | -87.7% (active) | 5.12% (active) | -74.3% (active) | -17.5% (active) | -73.1% (active) | -90.6% (active) | -90.3% (active) | -84.3% (active) | 1.43% (active) | –
CN(C)CCCOc1ccc(OCCCN(C)C)c2c1C(=O)c1ccccc1C2=O | -19.6% (active) | -5.49% (active) | -1.4% (active) | 0.0676% (active) | -0.93% (active) | -48.5% (active) | 3.96% (active) | 16.6% | – | 4.83% (active) | -20.5% (active) | -9.08% (active) | -4.36% (active) | 14.4% | -1.42% (active) | 5.21% (active) | 1.61% (active) | 7.12% (active) | -43% (active)
Nc1c(Br)cc(Br)c2c1[nH]c(=O)c1ccccc12 | 67% | 19.5% | 22.4% | 29.1% | 82.8% | 87.4% | 58.7% | 74.3% | 86.5% | – | 54.8% | 26.2% | 76.9% | 73.1% | 83.7% | 87.9% | 100% | 78.4% | 47.8%
CC(=O)OC1CC2C(C)(C)CCC[C@]2(C)C2=C1C(O)=C(C(C)C)C(=O)C2=O (stereo partly specified) | 9.91% (active) | -71.1% (active) | -40.3% (active) | -39.8% (active) | -79.2% (active) | 58.6% | 6.64% (active) | -3.43% (active) | -38.5% (active) | -62.7% (active) | -17.8% (active) | -59.8% (active) | 15.7% | -53.1% (active) | -7.95% (active) | -12% (active) | -43% (active) | – | –
CCOC(=O)Cn1c(=O)c2sc3ncccc3c2n2nnc(-c3ccccc3)c12 | 100% | 103% | 95.4% | 125% | 71% | 92.2% | 107% | 99.9% | 104% | 119% | 87.2% | 112% | 112% | 110% | 105% | 108% | 99% | 96.4% | –
COc1ccc2c(c1)CC=C1[C@@H]2CC[C@]2(C)C(=O)/C(=N/O)C[C@@H]12 | 102% | 87.6% | 88.5% | 101% | 96.5% | 102% | 99.4% | 90.3% | 103% | 96.6% | 86.9% | 64% | 76.4% | 74.9% | 98.7% | 118% | 94.3% | – | –
Cc1ccc(C(=O)/C=C/c2ccccc2)s1 | 109% | 93.8% | 120% | 108% | 144% | 93.5% | 101% | 86.7% | 134% | 92% | 112% | 94.3% | 99% | 92.6% | 132% | 121% | 86.9% | 108% | –
O=C(Nc1ccc(OCc2nnc(-c3ccc(Cl)cc3)o2)c(F)c1)Nc1ccc(Cl)c(C(F)(F)F)c1 | -5.04% (active) | -4.39% (active) | 16.6% | 2.73% (active) | -19.3% (active) | -33.8% (active) | 12.8% | 10.1% | -76.9% (active) | 9.34% (active) | – | -10.2% (active) | 22.5% | 1.05% (active) | 12.3% | -4.65% (active) | 3.31% (active) | 11.2% | –
CC[N+](CC)=c1ccc2nc3c(cc(NCc4ccccc4)c4ccccc43)oc-2c1 | -76% (active) | -34.4% (active) | -99.6% (active) | -66.4% (active) | -7.03% (active) | -82.3% (active) | -90.2% (active) | -62.7% (active) | -89.4% (active) | -95.8% (active) | -69.6% (active) | -91.4% (active) | -15.9% (active) | -98.9% (active) | -87% (active) | -98.4% (active) | -74.4% (active) | -26.1% (active) | –
C/C(=N\O)c1ccc(NC(=O)CSc2nnc(-c3ccccc3)n2-c2ccccc2)cc1 | 76.6% | 72.4% | 64.7% | 66.7% | 30.1% | -34.7% (active) | 81.9% | 80.5% | – | 90.6% | 67.9% | 99.9% | 99.8% | 92.2% | 52.6% | 94.5% | 91.8% | 95.8% | 82.9%
COc1cc2c(cc1NC(=O)C(Cl)Cl)-c1ccc(NC(=O)C(Cl)Cl)cc1C2 | 48.6% | 19.3% | -58.3% (active) | -51.6% (active) | 40.2% | 82.5% | -4.92% (active) | 48.4% | – | -68.4% (active) | -18% (active) | -59.2% (active) | -31.2% (active) | -12.8% (active) | -14.9% (active) | -13.1% (active) | 69.8% | 20.7% | 115%
CCn1cc(C(=O)O)c(=O)c2cc(F)c(N3CCNCC3)cc21 | 108% | 92.3% | 108% | 104% | 115% | 104% | 103% | 108% | 102% | 106% | 100% | 118% | 103% | 93% | – | 106% | 117% | 96.6% | –
COc1cc(C2CC(c3ccccc3)=NN2C(C)=O)cc(OC)c1OC (stereo unspecified) | 64.1% | 82.1% | 68.2% | 15.5% | 76.1% | 7.46% (active) | 54.7% | 62.2% | 35.3% | 49.3% | 75.3% | 55% | 46.2% | 7.61% (active) | 28.3% | 64% | 29.7% | 36.9% | –
NS(=O)(=O)Oc1ccc(NC(=O)C2CCCCCC2)cc1 | 97.4% | 100% | 99.3% | 106% | 98.9% | 95.6% | 96% | 107% | – | 117% | 103% | 116% | 98.5% | 99% | 98.3% | 100% | 108% | 96.1% | 102%
Cc1cc(Br)nnc1Br | 106% | 87.2% | 91.8% | 117% | 128% | 110% | 109% | 104% | 100% | 121% | 92.7% | 120% | 107% | 111% | 87.9% | 133% | 96.8% | 99.5% | –
